# HT1080 IDH1KD tx: toxicity to HT-1080 IDH1 knockdown cells (counter line). AID 686971. actives 2% (n = 360,000). Potency, µM (highest dose often 46.1 µM), without a hit: top-dose activity, negative = toxicity, hits mostly cytotoxic. HT-1080 IDH1 knockdown viability, ATP luminescence, 48 h;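 note: 0% = DMSO wells and -100% = cell-free medium wells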
#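 Using the IDH1-knockdown HT-1080 line run in the same batch and compound series as the NT line, viability after 48 h at 37 °C was determined by CellTiter-Glo luminescence and expressed as % activity.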
# KB-3-1 tox: kills parental KB-3-1 adenocarcinoma cells; KB-3-1 viability, CellTiter-Glo ATP luminescence, 72 h; Potency, µM (doses to about 46.1 µM), most hits filed as cytotoxic; actives 1.4% (n = 400,000); AID 1347075; note: % is set by controls: 0 for no effect and ±100 for the full control effect; nearly all actives have a fitted effect of over 60% in size
#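 KB-3-1 parental drug-naive adenocarcinoma cells in DMEM/10% FBS, incubated 72 h at 37 C with pin-transferred compounds across a concentration series. Viability by CellTiter-Glo luminescence; concentration-response curves fitted after normalization.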
# MCF10A rereplic: DNA re-replication induction in MCF 10a cells; MCF 10A DNA re-replication, Hoechst nuclear intensity, 48 h; Potency, µM (doses to about 46.1 µM), for the others: at the highest dose activity, positive = re-replication, most hits filed as activators; actives 2.9% (n = 350,000); AID 624296; note: % of control where 0% means no effect; nearly all actives have a fitted effect of over 50% in size
# SW480 rerep: DNA re-replication induction in SW480 cells | SW480 DNA re-replication, Hoechst DNA content imaging, 48 h | Potency, µM (series often up to 46.1 µM), inactives show at the highest dose re-replication activation, most hits filed as activators | actives 1.8% (n = 340,000) | AID 624297; note: % of control where 0% means no effect; nearly all actives have a fitted effect of over 55% in size
#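 250 cells/well; 23 nL cpd via pin tool; 48 hr, 37 C, 5% CO2; Hoechst 40 min; imager read of total nuclear intensity, ex 405/em 500-530 nm.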
# KB-V1 cytotox: kills drug-selected multidrug resistant KB-V1 cells; KB-V1 MDR cells viability, CellTiter-Glo, 72 h; Potency, µM (top dose mostly 46.1 µM), usual class: cytotoxic; actives 3.4% (n = 400,000); AID 1347076; note: % is set by controls: 0 for no effect and ±100 for the full control effect; nearly all actives have a fitted effect of over 60% in size
#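 Following 72 h at 37 degrees C with compound, KB-V1 cell viability was read by CellTiter-Glo luminescence, medium being phenol-red-free DMEM plus 10% FBS; concentration-response parameters came from normalized, curve-fitted qHTS data.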
# HT1080-NT tox: kills 2HG-producing HT-1080-NT fibrosarcoma cells | HT-1080-NT fibrosarcoma viability, CellTiter-Glo ATP luminescence, 48 h | Potency, µM (doses to about 46.1 µM), for the others: at the highest dose activity, negative = less viability, most hits filed as cytotoxic | actives 1.6% (n = 360,000) | AID 686970;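 note: NT is the 2HG producing partner of a matched IDH1 knockdown line; 0% = DMSO-treated cells and -100% = media-only wells without cells; nearly all actives have a fitted effect of over 55% in size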
#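 Compounds were tested in concentration-response format on HT-1080-NT cells for 48 hours at 37 degrees C. Cell viability came from CellTiter-Glo luminescence; curves were classified by r2, response magnitude and activity.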
# Starred values were filed as active, the others as inactive; i = inactive; ? = inconclusive; · = no result shown; [ ] = dose if it differs, or a comment. This is a sample that favours compounds with a hit; in the whole collection about 8% have one here. Calls come from the whole dose curve; as a rule, active = well fitted curve in the direction sought with a large enough effect; inconclusive = small, poorly fitted or top-dose-only effect, or another doubt; inactive = no such curve, though single readings can be large; an effect the other way counts as inactive or inconclusive. Potency is the fitted concentration of half-maximal effect.
SMILES,HT1080 IDH1KD tx,KB-3-1 tox,MCF10A rereplic,SW480 rerep,KB-V1 cytotox,HT1080-NT tox
COc1ccc(C(=O)Nc2ccc3c(c2)nc(CCNC(C)=O)n3C)cc1,-0.6%,i,-17.8%,-3.6%,i,1.6%
O=C(NCCNCC(O)COc1ccc(O)cc1)N1CCOCC1 (stereo not drawn),7.4%,i,-15.2%,1.1%,i,?
CCn1c(/C=C/c2cccc([N+](=O)[O-])c2)nc2ccccc2c1=O,9.1%,?,15.1%,2.8%,20.6µM*,14.1%
CCOC(=O)CNC(=O)CSc1ncnc2c1cnn2Cc1ccccc1,18.4µM*,?,13.8%,2.7%,i,?
O=C(CN(C1CCCCC1)S(=O)(=O)c1ccc(Cl)cc1)NCc1ccncc1,-26.1%,i,-4.8%,2.1%,i,0.0%
CCNS(=O)(=O)c1ccc(NS(=O)(=O)c2cc(C)ccc2C)cc1,-4.3%,i,7.0%,1.1%,i,-8.5%
Clc1ccccc1-c1nnc2sc(-c3ccc4c(c3)OCO4)nn12,?,20.6µM*,?,6.51µM*,8.2µM*,?
O=C(NCCCN1CCc2ccccc2C1)Nc1ccc(Cl)cc1,?,i,0.2%,-1.0%,14.6µM*,?
CCOC(=O)c1sc2nc(C)nc(NCc3ccc(Cl)cc3)c2c1C,?,?,15.0%,7.4%,?,?
COc1cccc(NC(=O)COc2ccccc2)c1,-7.1%,i,23.1µM*,20.3%,i,1.6%
COc1ccc(S(=O)(=O)N2CCCCCC2)cc1N(C)S(=O)(=O)c1ccc(Cl)cc1,-9.8%,i,3.8%,-0.1%,20.6µM*,?
COc1ccccc1CCNS(=O)(=O)c1cc2c3c(c1)CCN3C(=O)CC2,10.7%,i,-2.0%,1.46µM*,i,-0.9%
COc1cc(/C=C/C(C)=O)cc(OC)c1OC,0.2%,23.1µM*,?,-7.5%,i,-8.5%
COC(=O)[C@H](Cc1ccccc1)NC(=O)NCCc1ccc(S(N)(=O)=O)cc1,14.6%,i,20.5%,3.2%,i,14.6%
Cc1cccc(N2C(=O)CN(Cc3sccc3C)C2=S)c1,-0.2%,?,-0.4%,4.1%,23.1µM*,0.8%
C=CCn1c(-c2cccs2)nc2ccccc21,-2.1%,i,5.2%,-2.2%,i,1.9%
CCN(CC)S(=O)(=O)c1ccc(C(=O)NC2=C(C(=O)OC)SCC2)cc1,-5.7%,i,19.7%,1.7%,i,7.0%
CCC(=O)N1CCc2cc(Br)cc(S(=O)(=O)CCC(=O)NCc3ccc(Cl)cc3)c21,·,i,·,·,i,·
COc1cc(-c2noc(C)c2-c2ccc(N(C)C)nc2)cc(OC)c1OC,0.184µM*,0.0065µM*,?,0.291µM*,0.206µM*,0.0058µM*
Cc1ccc(-c2c3c(=O)n(C)c(=O)n(C)c3cn2Cc2ccccn2)cc1,-0.4%,i,-2.1%,-6.5%,i,1.7%
Cc1cc(NC(=O)CSc2ccc3nnc(-c4ccccc4)n3n2)no1,-28.6%,i,3.5%,-4.5%,i,-12.4%
O=C(CSCc1nc2ccccc2[nH]1)Nc1ccc(Oc2ccccc2)cc1,-22.4%,i,?,-0.7%,?,-8.7%
CCOC(=O)Cn1c(S(=O)(=O)Cc2ccc(F)cc2)nc(-c2ccccc2)c1-c1ccccc1,6.31µM*,i,-2.7%,-0.7%,i,?
Cc1ccc(C(=O)NCC(c2cccs2)S(=O)(=O)c2cccs2)cc1 (stereo not drawn),·,20.6µM*,·,·,?,·
O=C(Cn1c(=O)[nH]c2ccsc2c1=O)NC1CCCCCC1,-2.6%,i,2.8%,-2.8%,i,4.0%
